Screening results deposited in PubChem by several laboratories.
Sampled rows, rich in hits. Any-hit rate of the full collection: about 4.7%.
PLK1 PBD inh: inhibitors of human Plk1 polo box domain binding; inhibition, %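 (tested at about 20 µM)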; P53350; hit rate 0.13% among 97,000; Plk1 PBD phosphopeptide binding, fluorescence polarization; AID 693; in the data active = inhibition above about 34%, passing the limit was not always enough
Target sequence (P53350 whole entry, looked up, the tested form may be a part): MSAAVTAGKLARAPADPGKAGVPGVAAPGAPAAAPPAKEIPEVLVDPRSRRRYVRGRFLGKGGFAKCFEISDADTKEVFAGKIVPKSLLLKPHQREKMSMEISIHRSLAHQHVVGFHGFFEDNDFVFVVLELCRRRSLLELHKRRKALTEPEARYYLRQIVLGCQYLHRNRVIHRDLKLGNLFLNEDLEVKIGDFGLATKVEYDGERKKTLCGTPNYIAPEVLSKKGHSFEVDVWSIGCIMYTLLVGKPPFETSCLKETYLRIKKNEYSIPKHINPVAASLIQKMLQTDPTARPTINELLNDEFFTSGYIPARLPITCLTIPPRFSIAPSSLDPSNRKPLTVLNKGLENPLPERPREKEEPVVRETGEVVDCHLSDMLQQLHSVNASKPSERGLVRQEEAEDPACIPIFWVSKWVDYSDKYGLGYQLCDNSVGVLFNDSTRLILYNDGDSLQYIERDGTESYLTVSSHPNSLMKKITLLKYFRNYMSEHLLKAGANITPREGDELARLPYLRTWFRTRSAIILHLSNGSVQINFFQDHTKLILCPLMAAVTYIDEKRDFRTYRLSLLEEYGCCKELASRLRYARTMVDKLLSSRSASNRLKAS
Cav3 T inh: inhibitors of human Cav3.2 T-type calcium channel. Cav3.2-expressing cells, Fluo-4 calcium fluorescence FDSS; active compounds read low. O95180. AID 449739. B-score at 10 µM. hit rate 4% among 100,000;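 active = single-dose well whose peak fluorescence ratio is a statistical outlier from its plate by either plate-standardised score or position-corrected B-score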
DAT uptake mod: human DAT dopamine uptake with cocaine, either direction; LLC-PK1 hDAT cells, [14C]-dopamine uptake with cocaine IC80; actives deviate in either direction; AID 449768; B-score at 10 µM; hit rate 1.3% among 110,000;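 active = Z score or B-score, a plate-position-corrected score, falls beyond the plate's 99.7% confidence bounds, in either direction; inactive = both scores lie inside the 99.7% bounds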
PLK1 inh: blocks human PLK1 kinase activity | P53350 | recombinant PLK1 kinase, TR-FRET peptide phosphorylation | inhibition, % at 10 µM | hit rate 0.53% among 97,000 | AID 619;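 active = inhibition of 50% or more in the single-concentration screen; inactive = inhibition below 50%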
sdo1 growth: sdo1-depleted yeast growth rescue; S. cerevisiae sdo1-depleted JHY4D growth rescue, OD600 30 h; active compounds read high; pdr5 snq2 efflux-pump mutant strain; z-score at 10 µM; hit rate 0.21% among 140,000;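 active = z-score above 3 at both the 24 hr and the 30 hr optical density reads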
PTK2B oligo ant: blocks oligomerization of human Pyk2 in cells; Q293 cells, Pyk2 FERM NanoBiT luminescence; active compounds read low; hit rate 0.83% among 99,000; Q14289; z-score (the deposit names both 25 µM and 10 µM); AID 1347419;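 active = Z-score of -3 or lower, scaled per plate to the spread of control and sample wells; inactive = z-score above -3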;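 also: negative z-score means lost luminescence so less FERM oligomerization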
Large screens that a line does not name were inactive.

CCC(C)C(NC(=O)OCc1ccccc1)C(=O)OCN1C(=O)c2ccccc2C1=O (stereo not given)	Cav3 T inh -5.1
c1ccc(Cn2nnnc2C(c2ccccc2)N2CCN(c3nc4ccccc4s3)CC2)cc1 (stereo not given)	PTK2B oligo ant -4.1
Cc1nc2sc(C(c3ccco3)N3CCC(C)CC3)c(O)n2n1 (stereo not given)	none (no result: PLK1 PBD inh, PLK1 inh, PTK2B oligo ant)
COc1ccc(-c2cn(-c3ccccc3)c3[n+]2CCS3)cc1	none (no result: PLK1 PBD inh, Cav3 T inh, DAT uptake mod, PLK1 inh, PTK2B oligo ant)
Cc1nn(Cc2ccc(Cl)c(Cl)c2)c(C)c1NC(=O)c1sc2ccccc2c1Cl	Cav3 T inh -8.1
O=C1CC(SCCc2nc3ccccc3[nH]2)C(=O)N1c1ccc(Cl)cc1 (stereo not given)	Cav3 T inh -6.5
COc1ccc(Nc2ncc(C(=O)N3CCN(c4ccc(F)cc4)CC3)c3ccccc23)cc1	Cav3 T inh -5.9
CCC1(CC)Cc2ccccc2-c2nc(CN3CCOCC3)[nH]c(=O)c21	none
CCc1nnc(NC(=O)CC(CN(C)S(=O)(=O)c2ccccc2)c2ccccc2)s1 (stereo not given)	Cav3 T inh -6.9 (no result: PTK2B oligo ant)
CCCn1nnc(NC(=O)c2cccc(Cl)c2)n1	none
C/C(CCc1ccc2c(c1)OCO2)=N\N=C(/N)SC1CC(=O)N(c2ccccc2F)C1=O (stereo not given)	Cav3 T inh -5.9
COC(=O)c1ccc(CSc2nc(N3CCOCC3)c3c(c2C#N)CC(C)(C)OC3)o1	none
S=C(NCCSCc1ccc(Cl)c(Cl)c1)Nc1ccccc1	none (no result: sdo1 growth)
Cn1c(=O)c2c(ncn2CC(=O)N/N=C/c2ccc(Br)s2)n(C)c1=O	none (no result: PLK1 PBD inh, Cav3 T inh, DAT uptake mod, PLK1 inh, PTK2B oligo ant)
O=C1NC(=S)N/C1=C/c1cccc([N+](=O)[O-])c1O	none
Cc1ccccc1C(=O)Oc1cccc(Nc2ncnc3ccccc23)c1	Cav3 T inh -4.84 (no result: sdo1 growth)
Cc1cc(C)cc(NC(=S)NCCSc2ccc(Cl)cc2)c1	none (no result: PLK1 PBD inh, Cav3 T inh, DAT uptake mod, PLK1 inh, PTK2B oligo ant)
Cc1ccc(SCCNC(=S)Nc2ccccc2)cc1	Cav3 T inh -6.1
CCC(C)n1c(=S)[nH]c2c(sc3ccc([N+](=O)[O-])cc32)c1=O (stereo not given)	none (no result: PLK1 PBD inh, Cav3 T inh, DAT uptake mod, PLK1 inh, PTK2B oligo ant)
O=C(NC1CC1)C1=C[C@@H](c2c[nH]c3ccccc23)C[C@@H](OCCCCO)O1	none (no result: PLK1 PBD inh, PLK1 inh, sdo1 growth, PTK2B oligo ant)
CCC(SC1=N/C(=C/c2ccccc2OC)C(=O)N1c1ccccc1)C(=O)Nc1cc(C)on1 (stereo not given)	Cav3 T inh -4.8
CC1c2[nH]c3ccccc3c2CCN1C(=O)Nc1ccccc1 (stereo not given)	Cav3 T inh -12
COc1ccc(C2CC(c3cccs3)=NN2C(=O)CSc2nc3c(cnn3-c3ccccc3)c(=O)[nH]2)cc1 (stereo not given)	none (no result: PLK1 PBD inh, PLK1 inh, PTK2B oligo ant)
c1ccc(-c2nc(NCCCn3ccnc3)c3oc4ccccc4c3n2)cc1	DAT uptake mod 3.52
CN1CC(c2ccccn2)C2(SC(=S)N(Cc3ccccc3)C2=O)C12C(=O)Nc1ccccc12 (stereo not given)	Cav3 T inh -4.75
Cn1cnnc1Sc1ccc(C(=O)NCCC23CC4CC(CC(C4)C2)C3)cc1[N+](=O)[O-]	none (no result: PLK1 PBD inh, Cav3 T inh, DAT uptake mod, PLK1 inh, PTK2B oligo ant)
CCC(C)(C)n1nnnc1C(c1ccc(O)c(OC)c1)N1CCN(c2nc3ccccc3s2)CC1 (stereo not given)	none (no result: PLK1 PBD inh, PLK1 inh)
Cc1ccc(C2=NC(C)(C)N=C2SCC(=O)Nc2ccc(Cl)cc2)cc1	Cav3 T inh -4.7, DAT uptake mod -7.4
Cc1cc(C)c(C)c(OC(=O)c2sc(Cl)nc2C)c1	none (no result: PLK1 PBD inh, Cav3 T inh, DAT uptake mod, PLK1 inh, PTK2B oligo ant)
O=C(CN1CCN(c2ccccc2)CC1)NC(=O)NCc1ccco1	none (no result: PLK1 PBD inh, Cav3 T inh, DAT uptake mod, PLK1 inh)
Cc1ccc(C(c2nnnn2C(C)(C)C)N2CCC(C)CC2)cc1 (stereo not given)	none
Cc1cccc2cc(/C=C3\N=C(c4ccccc4)OC3=O)c(N3CCOCC3)nc12	Cav3 T inh -5.97
COc1ccc(C(c2nnnn2C(C)(C)C)N2CCN(c3nc4ccccc4s3)CC2)cc1 (stereo not given)	Cav3 T inh -5.3 (no result: PLK1 PBD inh, PLK1 inh)
Cc1ccc(-c2cc(C(=O)NCC3CCCO3)no2)cc1 (stereo not given)	none
CC1(C)CC(=O)C2=C(C1)NC(SCC(=O)Nc1ccccc1)=C(C#N)C21CCCCC1	none
CC1Cc2ccccc2N1CC(=O)NCc1ccccc1Cl (stereo not given)	none (no result: PLK1 PBD inh, Cav3 T inh, DAT uptake mod, PLK1 inh, PTK2B oligo ant)
CCCCCN=C(N)N/N=C/c1c[nH]c2ccc(OC)cc12	DAT uptake mod 3.7 (no result: PLK1 PBD inh, Cav3 T inh, PLK1 inh, sdo1 growth, PTK2B oligo ant)
Cc1cc(N2CCOCC2)n2nc(C)c(-c3ccccc3)c2n1	Cav3 T inh 3.8
CC(C)(/C=N/NC(=O)CSCc1ccccc1Cl)CCC#N	none (no result: PLK1 PBD inh, Cav3 T inh, DAT uptake mod, PLK1 inh, PTK2B oligo ant)
Cc1ccc(C(C)C)c(OCCNC(=O)c2cncc(Br)c2)c1	Cav3 T inh -4.9
O=C(NCCNC(=O)c1cc(OCC(F)(F)F)ccc1OCC(F)(F)F)Nc1cccc(C(F)(F)F)c1	Cav3 T inh -8
O=S(=O)(Nc1nc(-c2sccc2Cl)cs1)c1cc(Cl)ccc1Cl	Cav3 T inh -7.1
COc1cccc(=O)c2c(C)n(-c3cc(C)cc(C)c3)c(C)c12	Cav3 T inh -5.1
C/C(CC(=O)Nc1cccc(Cl)c1)=N\NC(=O)Cc1ccc(Cl)cc1	Cav3 T inh -9.1
Cc1cccc(Nc2nc(-c3ccccn3)cs2)n1	Cav3 T inh -3.6
CC(C)CNC(=O)CSc1nnc(-c2cccc(S(=O)(=O)N3CCCCC3)c2)o1	none
O=C1CCCC2=C1C(c1ccco1)Nc1ccc(C(=O)c3ccccc3)cc1N2 (stereo not given)	Cav3 T inh -3.6, DAT uptake mod 3.7
COCCn1nnnc1C(c1ccccc1OC)N1CCN(c2ccccc2F)CC1 (stereo not given)	none
Cc1oc(-c2ccccc2)cc1C(=O)Nc1cccc2ccccc12	Cav3 T inh -5
COc1ccccc1OCCN1C(=O)S/C(=C\c2ccco2)C1=O	Cav3 T inh -6.47
S=C(NCCc1ccccc1)Nc1ccc(Br)cc1	none (no result: PLK1 PBD inh, Cav3 T inh, DAT uptake mod, PLK1 inh, PTK2B oligo ant)
Nc1ncnc2nc(SCCN3CCCCC3)[nH]c12	none (no result: Cav3 T inh, DAT uptake mod)
O=C(CS(=O)(=O)Cc1ccccc1)N1CCN(Cc2ccc3c(c2)OCO3)CC1	none
O=C(CSc1nc2c(cnn2-c2ccc(F)cc2)c(=O)[nH]1)N1CCOCC1	DAT uptake mod -7.9
CCN(CC)S(=O)(=O)c1ccc(OC)c(NC(=S)Nc2ccc(C)c(C)c2)c1	none (no result: PLK1 PBD inh, Cav3 T inh, DAT uptake mod, PLK1 inh, PTK2B oligo ant)
CCCCNS(=O)(=O)c1ccc2nc(-c3cccs3)cc(C(=O)NCC(OC)OC)c2c1	none (no result: PLK1 PBD inh, Cav3 T inh, DAT uptake mod, PLK1 inh, PTK2B oligo ant)
COc1ccc(N2CC(NC(=O)NCC(C)C)CC2=O)cc1 (stereo not given)	none (no result: PLK1 PBD inh, Cav3 T inh, DAT uptake mod, PLK1 inh, PTK2B oligo ant)
Cc1cc(C)nc(NC(=O)c2c(-c3c(Cl)cccc3Cl)noc2C)n1	DAT uptake mod -2.92
CCOC(=O)c1oc2ccccc2c1NC(=O)c1ccccc1OC	Cav3 T inh -4.7
